Bioassay records from PubChem BioAssay.
Pf growth 96h = P. falciparum growth inhibition at 96 hours | hit rate 6.9% among 320,000 | P. falciparum luciferase reporter growth, 96 h | AID 504834 | Potency, µM (top dose mostly 28.7 µM), for the others: at the highest dose activity change, negative = inhibition, hits mostly inhibitors; also: potency is read from the fitted curve at half-maximal effect; % is scaled to controls: 0 for no effect and ±100 for the full control effect
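Infected RBCs, 2% Hct / 0.05% parasitemia final; luciferase-reporter P. falciparum; cpd 96 h, 37 C, 5% CO2; luciferase detection reagent; luminescence.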
Pf growth 48h = P. falciparum growth inhibition at 48 hours (one generation); P. falciparum luciferase growth in erythrocytes, 48 h; Potency, µM (highest dose often 28.7 µM), for inactives: at the top dose activity change, negative = inhibition, usual class: inhibitors; hit rate 5.9% among 310,000; AID 504832; also: potency is read from the fitted curve at half-maximal effect; % is scaled to controls: 0 for no effect and ±100 for the full control effect
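Cell-based growth assay: transgenic P. falciparum expressing firefly luciferase, cultured in red cells within RPMI 1640 containing 0.5% w/v Albumax, 24 mM bicarbonate and gentamycin. A drop in luciferase activity indicates inhibition.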
NS1 function inh = influenza NS1 inhibition | hit rate 0.4% among 270,000 | Potency, µM (doses to about 46.1 µM), without a hit: at the highest dose activity, positive = more growth; calls by dose curve; also: potency is read from the fitted curve at half-maximal effect; actives are rising curves; nearly all actives have a fitted effect of over 50% in size
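S. cerevisiae expressing influenza A NS1, grown in glucose, washed, then diluted 1:100 into pH 6.0 -URA galactose medium with 23 nl compound. Growth recovery read as OD600; NS1-free strain serves as control.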
CHX counter = affects cycloheximide protein synthesis inhibition readout, counter-screen; hit rate 12% among 300,000; AID 2314; cell reporter, cycloheximide protein synthesis inhibition counterscreen; max response, %; in the data active = max response mostly above about 13%, no sharp cut-off; inactive = mostly below about 14%; also: read at 38.3 µM for the half of the compounds with a filed dose; 0% is about no effect
Shiga inhibitor = inhibitors of Shiga toxin in Vero cells; hit rate 9.2% among 290,000; Vero cells, Shiga toxin protein synthesis inhibition reporter; inhibition, % at 38.7 µM; AID 2315; in the data active = inhibition mostly above about 28%, no sharp cut-off; inactive = mostly below about 43%; also: 0% is about no effect
Numbers without * were called inactive; i = inactive; ? = inconclusive; . = no result shown. The list is not random: actives were taken first. Their share in the collection is about 21%. Unless noted, calls follow the shape of the dose curve; as a rule, active = well fitted inhibition curve with a large enough effect; inconclusive = small, poorly fitted or top-dose-only effect, or another doubt; inactive = no such curve, though single readings can be large or run the other way.

SMILES	Pf growth 96h	Pf growth 48h	NS1 function inh	CHX counter	Shiga inhibitor
CCCCCc1c(O)nc(SCC(=O)NCC2CCCO2)[nH]c1=O (stereo not given)	0.465µM*	3.8%	1.2%	-2.8	-5.5
COc1ccc(S(=O)(=O)N2CCCN(S(=O)(=O)c3ccc(OC)cc3C)CC2)c(C)c1	?	?	2.5%	-4.7	11.7
O=C1C(=O)N(CCO)C(c2ccccc2[N+](=O)[O-])/C1=C(\O)c1ccccc1 (stereo not given)	-0.9%	32.8%	-1.7%	-4.7	-4.7
O=C(CNC1=NCCC1)c1ccc2c(c1)OCCO2	?	6.57µM*	2.7%	-1.8	-6.2
Cc1nc(C(=O)N2CCc3c([nH]c4ccccc34)C2c2ccccn2)cs1 (stereo not given)	-13.7%	18.2%	4.9%	5.1	79.9*
Cc1cc2cc(CCNC(=O)c3ccc(C)c([N+](=O)[O-])c3)c(=O)[nH]c2cc1C	?	-29.1%	25.7%	-2.6	-10.4
Cc1onc(-c2ccccc2Cl)c1C(=O)NCc1nc(-c2ccc(C(F)(F)F)cc2)no1	?	?	2.7%	1.4	9.7
Cc1c(O)ccc(C(=O)COc2ccc(F)cc2)c1O	?	-61.8%	-34.4%	37.7*	i
Cc1nn(-c2ccccc2Cl)c(Cl)c1/C=N/Nc1nc2ccccc2s1	-72.3%	?	-5.4%	104.2*	170.2*
CN(C)c1ccc(/C=N/NC(=O)c2sccc2-n2cccc2)cc1	1.3%	?	.	38.7*	98.0*
Cc1cc(C)c(S(=O)(=O)/N=C2\C=C(Nc3ccc(C(=O)O)cc3)C(=O)c3ccccc32)c(C)c1	18.0%	9.28µM*	-12.1%	6.4	23.5
COc1ccc2nc(NNC(=O)COc3ccccc3)sc2c1	56.2%	-0.1%	3.6%	0.9	-3.3
COC(=O)C1Cc2c([nH]c3ccccc23)C(C(C)C)N1 (stereo not given)	1.31µM*	-17.2%	-0.3%	-3.3	-5.6
COc1ccc(N(CC(=O)NC2CCCCC2)C(=O)CNC(=O)c2ccco2)cc1	44.0%	0.8%	-6.1%	-4.7	-8.0
Oc1cc(-c2ccc(N3CCCCC3)nc2)cc2cccnc12	2.94µM*	4.15µM*	.	.	.
COc1ccc(Oc2cc(C)c3ccccc3n2)cc1	?	18.6%	-13.1%	34.1	69.1*
CCOC(=O)CCNc1n[nH]c(=O)[nH]c1=O	-0.2%	5.7%	8.6%	-1.7	-6.0
CC(/C=C/c1ccco1)=N/NC(=O)c1ccccc1Cl	0.0%	20.5%	-2.0%	25.6*	24.1
Cn1c2ccsc2c2cnn(Cc3ccc(F)cc3)c(=O)c21	8.7%	?	.	.	.
Cc1cc(-c2cc(-c3ccccc3)on2)nc(NCC2CC2)n1	40.5%	-28.4%	-7.0%	-2.4	0.6
Cc1ccc2[nH]c(C)c(CC(=O)O)c2c1	.	?	9.0%	7.1	36.4
O=C(CSCc1ccccc1)N1CCN(S(=O)(=O)c2cccc(F)c2)CC1	11.8%	8.9%	.	.	.
CC(NC(=O)/C=C/c1ccco1)c1nc2ccccc2n1Cc1c(Cl)cccc1Cl (stereo not given)	?	?	6.6%	21.6*	44.0*
COC(=O)COc1ccc(S(=O)(=O)NCc2cccnc2)cc1C	.	2.8%	-2.7%	1.3	22.2
CCN(Cc1ccccc1)c1ccc(/C=N/N2CCOCC2)cc1	58.8%	31.5%	-25.4%	36.4*	28.0*
SMILES	Pf growth 96h	Pf growth 48h	NS1 function inh	CHX counter	Shiga inhibitor
O=C(O)C(C(=O)/C=C/c1ccco1)=C1SCCS1	59.3%	68.0%	10.6%	26.7*	73.6*
CCN(CC)CCCNC(=O)c1ccccc1NC(=O)C1=CSCCO1	11.0%	4.9%	-0.5%	-2.6	-11.2
COCCCNC(=O)CCN1N=C(c2ccccc2)CCC1=O	0.0%	0.7%	-2.1%	-2.1	6.7
COc1ccc(/C=C/C(=O)N(CCC(N)=O)c2ccccc2)cc1S(=O)(=O)N1CCOCC1	-19.8%	?	.	.	.
Oc1oc(-c2ccco2)nc1C=Nc1cccc(Cl)c1	9.4%	-19.0%	-49.1%	26.7	48.2
COc1ccc(OC)c(-c2cnc(OC(C)(C)C)nc2OC(C)(C)C)c1	10.4µM*	11.7µM*	3.2%	-1.9	-11.0
CCOc1ccc(-c2nnn(CC(=O)NCc3ccco3)n2)cc1	?	28.7%	-8.9%	25.6*	28.3
CN1CCN(C(=O)/C=C/c2ccc3c(c2)OCO3)CC1	12.1%	-6.3%	25.9%	26.5*	37.6
COc1ccc(S(=O)(=O)N2CCC(C(=O)Nc3cccc(C(C)=O)c3)CC2)cc1	?	11.7µM*	-12.0%	1.4	-3.4
Cc1c(NC(=O)CSc2nncn2-c2ccccc2)c(=O)n(-c2ccccc2)n1C	42.9%	7.0%	.	.	.
COc1ccc(S(=O)(=O)N2CCN(C(=O)c3ccc(=O)[nH]n3)CC2)cc1OC	17.7%	0.6%	.	.	.
Cc1ccc(-c2nc3ccc(NS(=O)(=O)c4ccccc4)cc3[nH]2)o1	96.8%	.	5.3%	66.0*	129.8*
CCN1C(=O)C(CC(=O)Nc2ccc(OC)cc2)N(Cc2cccnc2)C1=S (stereo not given)	?	1.9%	7.5%	0.7	-12.3
Oc1ccc(C2=NNC(=NCc3ccc4c(c3)OCO4)SC2)c(O)c1	?	12.9%	16.4%	31.7*	13.9
CC1CC(C)CN(CCCNC(=O)CNC(=O)Cn2ccc3ccccc3c2=O)C1 (stereo not given)	.	.	3.0%	.	.
CCCn1nc2cc(C(=O)NC3CCc4ccccc43)ccc2c1OCC (stereo not given)	?	11.7µM*	-20.7%	-0.2	33.3
C=CCn1c(SCC(=O)NC2CCS(=O)(=O)C2)nnc1-c1cc2c(s1)CCC(CC)C2 (stereo not given)	37.1%	46.1%	-8.3%	25.0*	62.5
Cc1ccc(-n2nc3c(=O)n(CC(=O)NC(C)CCc4ccccc4)nc(C)c3c2C)cc1 (stereo not given)	?	0.6%	8.8%	-2.3	5.7
COC(=O)c1sccc1NC(=S)N1CCC(C(N)=O)CC1	0.3%	13.7%	.	1.6	-8.6
CC(=O)c1ccc(NC(=O)CSc2cn[nH]n2)cc1	-1.0%	13.4%	2.3%	-1.2	31.4
O=[N+]([O-])c1ccc(CSc2nc3ncc(Br)cc3[nH]2)cc1	0.0%	?	-34.6%	-0.9	-5.3
Oc1ccccc1/C=N/Nc1ccnc(SCc2ccccc2)n1	1.85µM*	10.4µM*	?	23.9*	30.3
COc1ccc(S(=O)(=O)N2CCN(CCOc3ccc(Br)cc3)CC2)cc1OC	?	8.28µM*	.	.	.
NS(=O)(=O)c1ccc(NC(=O)Nc2cccc(Cl)c2)cc1	-12.4%	7.9%	5.5%	19.3*	25.2
CC1=C(C(=O)OCc2ccccc2)C(c2ccc(C#N)cc2)NC(=O)N1CCCC(=O)O (stereo not given)	-26.4%	0.7%	-9.6%	-5.5	-11.2
OC(COc1ccc(Cl)cc1Cl)Cn1ccnc1 (stereo not given)	-12.6%	.	3.2%	13.2*	17.2
COc1ccc(NC(=O)c2sc3nc(N4CCOCC4)c4c(c3c2N)CC(C)(C)OC4)c(OC)c1	1.65µM*	?	3.0%	-1.9	4.6
